Results reported in PubChem BioAssay (NCATS).
Inconclusive results are not listed. The source made the active and inactive calls. Unless noted, calls come from the whole dose curve; as a rule, active = well fitted curve in the direction sought with a large enough effect; inconclusive = small, poorly fitted or top-dose-only effect, or another doubt; inactive = no such curve, though single readings can be large; an effect the other way counts as inactive or inconclusive.

Experiments:
[1] = molecular target: Cytochrome P450 1A2 (Homo sapiens) (UniProt P05177); test: p450-cyp1a2 (AID 410; calls by dose curve; note: potency is the fitted concentration of half-maximal effect;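 for activity change, negative = inhibition: -100% = full effect of reference inhibitor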)
In short: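 Human CYP1A2 (20nM) demethylated Luciferin-ME at its Km (100uM) in 100mM KPO4. After 10 min compound preincubation, NADPH regeneration ran the reaction 60 min at room temperature. Luciferin was read by luminescence, normalized to 57 uM furafylline.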

[2] = molecular target: Glucocorticoid receptor (Homo sapiens) (UniProt P04150); test: GR-GFP Redistribution (AID 450;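 active = compounds whose dose series gives a full or clear partial fitted curve of increased nuclear translocation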; note: potency is the fitted concentration of half-maximal effect); conditions: U2OS GR-GFP nuclear translocation, laser cytometry, 2 h
[3] = molecular target: Glucocorticoid receptor (Homo sapiens) (UniProt P04150); test: GR-EFC Redistribution (AID 451; calls by dose curve; note: potency is the fitted concentration of half-maximal effect); conditions: CHO-K1 GR-EFC translocation, beta-gal luminescence, 2 h
In short: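 Translocation of GR-ED fusion to nuclear EA restores b-gal, read by luminescence after 1 h room-temperature detection. Engineered CHO-K1 biosensor cells, 1,000/well, exposed 2 h at 37 C to titrations up to 46 uM final.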

[4] = molecular target: 3',5'-cyclic-AMP phosphodiesterase 4B (Homo sapiens) (UniProt Q07343); test: qHTS Assay for Inhibitors of PDE-IV (AID 607; active = well fitted activation curve with a large enough effect in the main read-out, with a control signal flat, not every such curve was filed as active; note: % of control where 0% means no effect)
In short: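 Live HEK293 cells with a modified cyclic nucleotide-gated (CNG) channel report intracellular cAMP via membrane-potential dye fluorescence (ex 535/em 590 nm). Endogenous PDE-IV was targeted. Compounds were tested at up to 22.9 uM final; RO 20-1724 100 uM served as control.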

[5] = molecular target: Cytochrome P450 3A4 (Homo sapiens) (UniProt P08684); test: qHTS Assay for Activators of Cytochrome P450 3A4 (AID 885); note: nearly all actives have a fitted effect of over 65% in size
In short: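 Quantitative HTS format: compounds preincubated with 20nM human CYP3A4 and Luciferin-PPXE substrate at KM, reaction started by NADPH regeneration, stopped after 60 min, luciferase luminescence read 20 min later.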

[6] = molecular target: Ubiquitin carboxyl-terminal hydrolase 1 (Homo sapiens) (UniProt O94782); test: Inhibitors of USP1/UAF1: Pilot qHTS (AID 504865);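 note: rhodamine fluorescence freed from ubiquitin-rhodamine substrate followed over time; top concentration of the series differs between compounds; % is set by controls: 0 for no effect and ±100 for the full control effect; nearly all actives have a fitted effect of over 35% in size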
In short: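 1nM USP1/UAF1 + cpd, 15 min RT; start w/ Ub-Rho 150nM final; kinetic FL 480/540 nm, 6 reads q60 s. Buffer 50mM HEPES pH 7.8, 0.5mM EDTA, 1mM TCEP, 0.01% Tween-20, 0.1 mg/ml BSA.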

[7] = molecular target: DNA dC->dU-editing enzyme APOBEC-3G (Homo sapiens) (UniProt Q9HC16); test: qHTS for inhibitors of Vif-A3G interactions: Validation (AID 588379); note: 0% is about no effect
In short: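 HeLa cells stably expressing Vif and A3G-eYFP, 700 cells/well, incubated overnight at 37 deg C, then exposed to compound overnight at 37 deg C. Inhibition of Vif-mediated degradation read as increased yellow fluorescence (Ex 488/Em 500-530) by laser-scanning cytometry.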

[8] = test system: Zika virus NS2B-NS3 protease; test: Primary screen GU AMC qHTS for Zika virus inhibitors (AID 1347154);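 note: 0% = no-inhibitor control and -100% = no-enzyme control; nearly all actives have a fitted effect of over 70% in size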
In short: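 Fluorogenic AMC-substrate cleavage by noncovalent NS2B-NS3 protease complex (25 nM, pH 8.0 Tris buffer with Tween 20) followed for 15 minutes at room temperature (~20% conversion). Percent inhibition from ex340/em450 signal change, fitted by 4-parameter Hill equation.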

[9] = Primary qHTS for small molecule stabilizers of the endoplasmic reticulum resident proteome: Secreted ER Calcium Modulated Protein (SERCaMP) assay (AID 1508630); note: % is set by controls: 0 for no effect and ±100 for the full control effect
In short: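 GLuc-SERCaMP-expressing SH-SY5Y cells, pretreated 16 h with compound, are challenged with thapsigargin to empty ER calcium stores; after 4 h, coelenterazine is added directly to the medium and luminescence is imaged.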

[10] = molecular target: Mitogen-activated protein kinase 10 (Mus musculus) (UniProt Q61831); test: JNK3 AlphaScreen Assay (AID 530; active = well fitted curve in either direction with a large enough effect, not every such curve was filed as active;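 note: kinase came from lysate of stimulated human HepG2 cells; signal reports phosphorylation of biotinylated GST-cJun 1-79 at Ser73 with 10 µM ATP; % is set by controls: 0 for no effect and ±100 for the full control effect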)
In short: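 Room-temperature AlphaScreen kinase assay; pre-activated HepG2 lysate as JNK3 source, biotin-GST-cJun(1-79) substrate, 10 uM ATP, compound 15 min preincubation.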

[11] = NFAT Signaling Pathway (AID 444; active = well fitted curve in either direction with a large enough effect, not every such curve was filed as active;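 note: carbachol stimulus at about its EC50 of 1 µM final; % is set by controls: 0 for no effect and ±100 for the full control effect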); conditions: Jurkat NFAT-bla M1, carbachol, beta-lactamase ratio, 5 h; at 38 µM (top of the series)
In short: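 Read-out: CCF4 FRET ratio (460 nm/530 nm) after 1 h RT dye loading, used for %activity and AC50 from titration series. Cells: Jurkat NFAT-β-lactamase/M1 line, treated with compound plus 1 uM carbachol for 5 h, 37 °C.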

[12] = Stat Signaling Pathway (AID 446; active = well fitted curve in either direction with a large enough effect, not every such curve was filed as active;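 note: ME-180 cervical cancer cells given 40 pM IL-6 alongside compound; SIE-controlled beta-lactamase reporter measured as 460/530 nm FRET emission ratio; % is set by controls: 0 for no effect and ±100 for the full control effect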); conditions: ME-180 (cervical carcinoma) SIE beta-lactamase reporter, IL-6 stimulated, 5 h; at 38 µM (top of the series)
In short: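 IL-6/STAT signaling read in ME-180 cells via an SIE beta-lactamase reporter. Stimulus was 40 pM IL-6 (its AC50) for 5 hrs, so both activation and inhibition register.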

[13] = molecular target: Guanine nucleotide-binding protein G(i) subunit alpha-1 (Homo sapiens) (UniProt P63096); test: qHTS Assay for Inhibitors of RGS12 GoLoco Motif Activity (Green Fluorophore) (AID 879);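 note: 0% = labeled peptide with Gαi1 and full inhibition = labeled peptide alone without protein; negative values mean loss of peptide binding seen as reduced polarization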
In short: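 Fluorescence polarization assay: 50 nM Gαi1 with 10 nM FITC-labeled RGS12 GoLoco peptide in 10 mM Tris pH 7.5, 150 mM NaCl, 0.1 mM GDP, 0.05% NP40, 10 min at room temperature with compound.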

[14] = molecular target: Cytochrome P450 3A4 (Homo sapiens) (UniProt P08684); test: qHTS Assay for Inhibitors and Substrates of Cytochrome P450 3A4 (AID 884); note: nearly all actives have a fitted effect of over 50% in size; note: potency is the fitted concentration of half-maximal effect
In short: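 20 nM human CYP3A4 with 25 uM Luciferin-PPXE (at KM) in 200 mM KPO4, preincubated 10 min with compound; NADPH regeneration started a 60 min RT reaction. Luciferin detected by luminescence, normalized to 57 uM ketoconazole as full inhibition.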

[15] = molecular target: Pyruvate kinase PKM (Homo sapiens) (UniProt P14618); test: qHTS Assay for Activators of Human Muscle Pyruvate Kinase (AID 954; active = well fitted curve in the direction sought with a large enough effect, not every such curve was filed as active;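 note: 0% = uninhibited enzyme and -100% = no enzyme or full thiadiazolimine inhibition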)
In short: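 Enzyme was run at intermediate activity so both inhibitors and activators could be detected. ATP formed from ADP and PEP by 0.1 nM human PKM2 during a 1 h room-temperature incubation was quantified by coupled luciferase luminescence.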

[16] = molecular target: alpha-glucosidase (Oryza sativa, rice) (UniProt Q653V4); test: Counterscreen for Glucocerebrosidase Inhibitors: qHTS Assay for Rice alpha-Glucosidase at pH 5.0 (AID 997);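 note: 0% = full activity with enzyme and -100% = basal without enzyme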
In short: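 Rice alpha-glucosidase (4 nM final) with 400 uM 4-methylumbelliferyl-alpha-D-glucopyranoside in citrate buffer pH 5.0, 20 min at room temperature, stopped at pH 10; fluorescence 365/440 nm, compounds 0.7 nM–77 uM, AC50 from Hill fits.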

[17] = molecular target: Cytochrome P450 2C19 (Homo sapiens) (UniProt P33261); test: qHTS Assay for Inhibitors and Substrates of Cytochrome P450 2C19 (AID 899); note: potency is the fitted concentration of half-maximal effect; nearly all actives have a fitted effect of over 60% in size
In short: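 Reactions contain 5nM enzyme, 10uM Luciferin-H EGE (KM) and 50mM KPO4; compound preincubates 10 min at 37C, NADPH regeneration starts turnover for 60 min. Luminescence after detection reagent gives activity.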

[18] = molecular target: Cytochrome P450 2C9 (Homo sapiens) (UniProt P11712); test: qHTS Assay for Inhibitors and Substrates of Cytochrome P450 2C9 (AID 883); note: potency is the fitted concentration of half-maximal effect; nearly all actives have a fitted effect of over 60% in size
In short: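 Turnover of Luciferin-H (100uM, KM) by 10nM human CYP2C9 was measured over 60 min at 37C with NADPH regeneration; inhibitors and some substrates reduce luminescence. Data normalized to sulphaphenazole 57uM.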

Sequence of Pyruvate kinase PKM (Homo sapiens) (P14618 whole entry, looked up): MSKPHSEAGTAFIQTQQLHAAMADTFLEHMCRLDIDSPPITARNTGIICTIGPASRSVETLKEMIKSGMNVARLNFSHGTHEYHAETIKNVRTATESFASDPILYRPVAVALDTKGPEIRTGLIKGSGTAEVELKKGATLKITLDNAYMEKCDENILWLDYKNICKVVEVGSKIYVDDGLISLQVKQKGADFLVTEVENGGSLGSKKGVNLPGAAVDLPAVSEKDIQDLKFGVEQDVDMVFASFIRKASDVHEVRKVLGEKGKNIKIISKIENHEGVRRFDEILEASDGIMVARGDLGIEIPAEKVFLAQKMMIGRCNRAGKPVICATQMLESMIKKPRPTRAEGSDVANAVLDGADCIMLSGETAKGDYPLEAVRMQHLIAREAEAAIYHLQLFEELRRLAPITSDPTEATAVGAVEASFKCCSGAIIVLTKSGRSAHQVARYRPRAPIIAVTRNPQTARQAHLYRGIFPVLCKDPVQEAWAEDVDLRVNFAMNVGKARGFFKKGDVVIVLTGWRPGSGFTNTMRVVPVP
Sequence of DNA dC->dU-editing enzyme APOBEC-3G (Homo sapiens) (Q9HC16 whole entry, looked up): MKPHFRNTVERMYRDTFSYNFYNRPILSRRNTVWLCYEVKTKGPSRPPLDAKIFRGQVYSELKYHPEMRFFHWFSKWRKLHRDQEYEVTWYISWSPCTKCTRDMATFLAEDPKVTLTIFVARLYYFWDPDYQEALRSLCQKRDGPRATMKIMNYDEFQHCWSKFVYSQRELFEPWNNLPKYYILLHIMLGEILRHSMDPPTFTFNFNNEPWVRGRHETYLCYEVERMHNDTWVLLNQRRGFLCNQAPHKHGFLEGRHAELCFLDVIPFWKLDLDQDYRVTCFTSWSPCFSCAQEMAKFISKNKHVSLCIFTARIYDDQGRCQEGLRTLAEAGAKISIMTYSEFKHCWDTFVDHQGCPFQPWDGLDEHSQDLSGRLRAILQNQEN
Sequence of Cytochrome P450 3A4 (Homo sapiens) (P08684 whole entry, looked up): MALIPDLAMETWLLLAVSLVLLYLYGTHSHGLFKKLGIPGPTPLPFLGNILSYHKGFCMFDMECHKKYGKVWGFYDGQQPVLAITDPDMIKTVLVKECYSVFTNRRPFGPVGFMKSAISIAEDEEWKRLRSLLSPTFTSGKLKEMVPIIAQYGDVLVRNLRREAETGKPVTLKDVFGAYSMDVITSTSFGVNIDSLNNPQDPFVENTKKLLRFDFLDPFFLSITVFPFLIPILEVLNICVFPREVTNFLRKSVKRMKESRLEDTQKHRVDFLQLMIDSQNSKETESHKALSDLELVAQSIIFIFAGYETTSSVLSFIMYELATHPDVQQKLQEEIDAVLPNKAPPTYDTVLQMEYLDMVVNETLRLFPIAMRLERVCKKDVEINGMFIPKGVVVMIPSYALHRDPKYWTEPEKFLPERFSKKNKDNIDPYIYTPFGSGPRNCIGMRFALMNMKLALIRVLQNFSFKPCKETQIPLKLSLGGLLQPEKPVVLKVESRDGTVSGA
Sequence of Ubiquitin carboxyl-terminal hydrolase 1 (Homo sapiens) (O94782 whole entry, looked up): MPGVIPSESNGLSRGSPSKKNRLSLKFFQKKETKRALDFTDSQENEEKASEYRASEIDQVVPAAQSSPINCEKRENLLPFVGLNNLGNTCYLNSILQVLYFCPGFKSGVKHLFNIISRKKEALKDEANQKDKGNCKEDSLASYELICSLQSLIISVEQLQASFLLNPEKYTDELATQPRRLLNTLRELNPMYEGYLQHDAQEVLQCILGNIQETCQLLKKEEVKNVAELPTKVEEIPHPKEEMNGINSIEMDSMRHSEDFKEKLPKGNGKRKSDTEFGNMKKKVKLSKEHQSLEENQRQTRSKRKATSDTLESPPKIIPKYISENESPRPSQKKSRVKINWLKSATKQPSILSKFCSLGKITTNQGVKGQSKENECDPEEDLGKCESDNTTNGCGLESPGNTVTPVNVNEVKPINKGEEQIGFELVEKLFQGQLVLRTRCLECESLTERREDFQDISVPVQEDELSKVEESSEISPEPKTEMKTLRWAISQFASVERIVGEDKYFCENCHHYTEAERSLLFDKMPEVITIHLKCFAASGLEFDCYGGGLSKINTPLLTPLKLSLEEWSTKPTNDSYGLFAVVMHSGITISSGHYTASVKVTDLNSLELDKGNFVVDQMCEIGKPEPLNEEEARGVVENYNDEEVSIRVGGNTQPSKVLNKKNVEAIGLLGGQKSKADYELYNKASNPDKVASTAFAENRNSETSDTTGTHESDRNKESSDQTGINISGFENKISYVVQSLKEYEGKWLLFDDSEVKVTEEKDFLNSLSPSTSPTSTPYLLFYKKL
Sequence of Cytochrome P450 1A2 (Homo sapiens) (P05177 whole entry, looked up): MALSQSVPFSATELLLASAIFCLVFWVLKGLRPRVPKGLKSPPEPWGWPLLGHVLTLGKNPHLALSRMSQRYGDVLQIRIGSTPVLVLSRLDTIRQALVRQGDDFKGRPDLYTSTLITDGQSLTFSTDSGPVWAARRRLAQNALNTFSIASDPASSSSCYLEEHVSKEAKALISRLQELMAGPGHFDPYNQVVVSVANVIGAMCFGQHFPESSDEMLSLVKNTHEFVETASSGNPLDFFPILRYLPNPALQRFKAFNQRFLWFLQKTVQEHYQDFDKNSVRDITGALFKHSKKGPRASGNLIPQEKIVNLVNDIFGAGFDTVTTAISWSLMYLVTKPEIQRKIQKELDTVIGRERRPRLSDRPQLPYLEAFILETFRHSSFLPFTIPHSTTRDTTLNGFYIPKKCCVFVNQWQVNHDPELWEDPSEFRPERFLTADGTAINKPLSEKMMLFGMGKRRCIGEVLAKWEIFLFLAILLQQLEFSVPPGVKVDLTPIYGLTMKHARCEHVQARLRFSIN
Sequence of Cytochrome P450 2C19 (Homo sapiens) (P33261 whole entry, looked up): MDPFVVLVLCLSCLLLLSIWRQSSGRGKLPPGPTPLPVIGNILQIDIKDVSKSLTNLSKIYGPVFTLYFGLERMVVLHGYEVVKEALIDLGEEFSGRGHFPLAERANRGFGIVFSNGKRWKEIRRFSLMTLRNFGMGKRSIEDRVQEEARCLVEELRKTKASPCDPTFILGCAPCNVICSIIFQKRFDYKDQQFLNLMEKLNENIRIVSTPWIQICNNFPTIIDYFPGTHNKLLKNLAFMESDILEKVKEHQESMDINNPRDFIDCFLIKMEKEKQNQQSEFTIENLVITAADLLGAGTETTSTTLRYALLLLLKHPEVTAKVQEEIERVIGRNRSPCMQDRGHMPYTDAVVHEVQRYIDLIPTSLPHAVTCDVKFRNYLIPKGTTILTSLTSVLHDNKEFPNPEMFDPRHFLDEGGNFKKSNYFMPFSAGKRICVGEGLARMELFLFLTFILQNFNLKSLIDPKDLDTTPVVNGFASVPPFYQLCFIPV
Sequence of Guanine nucleotide-binding protein G(i) subunit alpha-1 (Homo sapiens) (P63096 whole entry, looked up): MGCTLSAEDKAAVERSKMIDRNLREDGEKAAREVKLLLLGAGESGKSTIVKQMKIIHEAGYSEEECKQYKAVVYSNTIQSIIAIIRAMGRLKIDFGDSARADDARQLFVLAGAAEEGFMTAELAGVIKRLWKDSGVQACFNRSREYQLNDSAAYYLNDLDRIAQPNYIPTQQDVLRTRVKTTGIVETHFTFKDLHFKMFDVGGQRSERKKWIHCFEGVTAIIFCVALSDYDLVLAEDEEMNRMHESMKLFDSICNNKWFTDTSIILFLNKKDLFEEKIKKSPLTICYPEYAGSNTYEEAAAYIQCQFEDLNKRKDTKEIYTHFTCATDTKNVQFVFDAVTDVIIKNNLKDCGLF
Sequence of 3',5'-cyclic-AMP phosphodiesterase 4B (Homo sapiens) (Q07343 whole entry, looked up): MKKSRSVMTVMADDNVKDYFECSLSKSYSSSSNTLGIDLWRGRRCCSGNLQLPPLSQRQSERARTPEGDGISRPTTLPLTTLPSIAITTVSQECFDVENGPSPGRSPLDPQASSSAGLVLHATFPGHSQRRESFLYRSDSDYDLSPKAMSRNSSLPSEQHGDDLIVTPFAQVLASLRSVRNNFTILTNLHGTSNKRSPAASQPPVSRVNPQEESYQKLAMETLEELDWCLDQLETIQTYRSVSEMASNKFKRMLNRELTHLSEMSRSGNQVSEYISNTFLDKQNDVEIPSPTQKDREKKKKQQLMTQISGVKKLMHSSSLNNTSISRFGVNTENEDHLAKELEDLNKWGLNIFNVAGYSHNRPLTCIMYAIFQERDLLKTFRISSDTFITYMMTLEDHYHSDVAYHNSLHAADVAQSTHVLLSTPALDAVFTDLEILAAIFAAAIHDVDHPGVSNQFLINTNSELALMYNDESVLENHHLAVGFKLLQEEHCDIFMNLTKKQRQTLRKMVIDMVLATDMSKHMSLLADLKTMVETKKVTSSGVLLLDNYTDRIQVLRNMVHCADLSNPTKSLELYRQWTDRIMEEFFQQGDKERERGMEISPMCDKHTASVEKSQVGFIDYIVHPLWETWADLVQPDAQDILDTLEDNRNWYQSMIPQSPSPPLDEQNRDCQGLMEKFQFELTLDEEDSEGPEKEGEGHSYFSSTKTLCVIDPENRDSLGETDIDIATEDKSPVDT
Sequence of Cytochrome P450 2C9 (Homo sapiens) (P11712 whole entry, looked up): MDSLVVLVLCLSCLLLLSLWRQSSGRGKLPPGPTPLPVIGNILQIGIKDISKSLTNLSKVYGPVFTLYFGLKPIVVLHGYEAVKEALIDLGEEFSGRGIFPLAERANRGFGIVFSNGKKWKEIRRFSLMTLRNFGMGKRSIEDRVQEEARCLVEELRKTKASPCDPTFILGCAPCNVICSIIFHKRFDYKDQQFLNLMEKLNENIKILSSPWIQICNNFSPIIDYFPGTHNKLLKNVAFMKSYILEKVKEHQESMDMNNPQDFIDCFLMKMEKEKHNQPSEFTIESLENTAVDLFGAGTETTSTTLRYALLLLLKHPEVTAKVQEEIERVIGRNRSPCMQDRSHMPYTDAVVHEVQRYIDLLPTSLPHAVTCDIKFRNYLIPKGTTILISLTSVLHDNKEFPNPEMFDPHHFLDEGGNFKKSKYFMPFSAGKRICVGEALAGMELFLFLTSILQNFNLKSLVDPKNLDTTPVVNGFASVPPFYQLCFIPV

Nc1nc(NCCc2ccc(O)cc2)nc2nc(-c3ccco3)nn12
active: Potency [1] 31.6 µM
inactive: Potency [2] > 46 µM | Potency [3] > 46 µM | Potency [4] | Potency [5] | Potency [6] | Potency [7] | Potency [8] | Potency [9]

CCCCCCN(CCCCCC)C(=O)Cc1c(-c2ccc(Cl)cc2)[nH]c2ccc(Cl)cc12
active: Potency [1] 31.6 µM
inactive: Potency [2] > 46 µM | Potency [3] > 46 µM | Potency [10] | Potency [4] | Potency [5] | Potency [6] | Potency [7] | Potency [8] | Potency [9]

Cc1cccc([C@@H]2CN(C)CCc3c2cc(O)c(O)c3Cl)c1
inactive: Potency [1] | activity change, negative = inhibition [11] -15% | activity, negative = inhibition [12] 11.4% | Potency [2] > 46 µM | Potency [3] > 46 µM | Potency [4] | outcome [13] | Potency [14] | outcome [15] | outcome [16] | Potency [7] | Potency [8] | Potency [9]

CCOC(=O)C1=C(N)Oc2ccc(Br)cc2[C@@H]1[C@@H](C#N)C(=O)OCC
active: Potency [1] 0.251 µM
inactive: Potency [2] > 46 µM | Potency [3] > 46 µM | Potency [10] | Potency [4] | Potency [7] | Potency [8] | Potency [9]

CCc1cc2c(c(CC)n1)CCC(=O)N2Cc1ccc(-c2ccccc2-c2nn[nH]n2)cc1
active: Potency [17] 5.01 µM
inactive: Potency [1] | Potency [2] > 46 µM | Potency [3] > 46 µM | Potency [10] | Potency [5] | Potency [7] | Potency [8] | Potency [9]

CCCn1c(=O)[nH]c2nc(-c3ccc(S(=O)(=O)O)cc3)[nH]c2c1=O
inactive: Potency [14]

CCCCC(=O)NCCc1c(Cc2ccccc2)[nH]c2ccccc12
active: Potency [14] 0.794 µM

Cn1ccc2cc(NC(=O)Nc3cccnc3)ccc21
inactive: Potency [2] > 46 µM | Potency [3] > 46 µM | Potency [4] | Potency [7] | Potency [8] | Potency [9]

Cc1ccc(S(=O)(=O)/C=C\C#N)cc1
inactive: Potency [2] > 46 µM | Potency [3] > 46 µM | Potency [5] | Potency [7] | Potency [8] | Potency [9]
active: Potency [17] 5.01 µM

COc1ccc2[nH]cc(CC(N)C(=O)O)c2c1 (configuration not stated)
inactive: Potency [5] | Potency [6] | Potency [7] | Potency [8] | Potency [9]

CC(=O)N(O)[C@@H]1c2cc(C#N)ccc2OC(C)(C)[C@H]1O
inactive: Potency [14] | Potency [8] | Potency [9]

COc1ccc(-c2ccc(=N)n(CCCC(=O)O)n2)cc1
inactive: Potency [2] > 46 µM | Potency [10] | Potency [6] | Potency [7] | Potency [8] | Potency [9]
active: Potency [18] 3.16 µM | Potency [17] 0.158 µM

Fc1cccc(/C=N\N=C/c2cccc(F)c2)c1
inactive: Potency [3] > 46 µM | Potency [10] | Potency [4] | outcome [13] | Potency [5] | outcome [15] | outcome [16] | Potency [6] | Potency [7] | Potency [8] | Potency [9]

CC(C)[C@@H]1C(=O)N(S(C)(=O)=O)[C@H]2CCN(C(=O)/C=C\CN3CCCCC3)[C@@H]12
inactive: Potency [3] > 46 µM | Potency [10] | Potency [4] | Potency [6] | Potency [7] | Potency [8] | Potency [9]

CCCCCCCCCCCCCCCC(=O)O[C@H](CC(=O)O)C[N+](C)(C)C
inactive: Potency [3] > 46 µM | Potency [10] | Potency [4] | outcome [13] | outcome [15] | outcome [16] | Potency [7] | Potency [8] | Potency [9]

CSc1cc2c(cc1C(F)(F)F)N(C(=O)Nc1cccnc1)CC2
inactive: Potency [2] > 46 µM | Potency [3] > 46 µM | Potency [10] | Potency [5] | Potency [7] | Potency [8] | Potency [9]
active: Potency [18] 0.0063 µM

CC(=O)NCCc1c(Cc2ccccc2)[nH]c2ccccc12
inactive: Potency [3] > 46 µM | Potency [4] | Potency [5] | Potency [7] | Potency [8] | Potency [9]
active: Potency [14] 7.94 µM

CCN(CC)c1ncnc2c1ncn2[C@@H]1O[C@@H](COP(=O)(O)OP(=O)(O)C(Br)(Br)P(=O)(O)O)[C@H](O)[C@H]1O
inactive: Potency [6] | Potency [7] | Potency [8] | Potency [9]

CCN(CC)CCCCC1CCN(CC(=O)N2c3ccccc3C(=O)Nc3cccnc32)CC1
inactive: Potency [14] | Potency [8] | Potency [9]

N=C(N)S/C=C\C(=O)O
inactive: Potency [3] > 46 µM | Potency [10] | Potency [7] | Potency [8] | Potency [9]

CCN(CC)C[C@@H]1CCCCN1CC(=O)N1c2ccccc2C(=O)Nc2cccnc21
inactive: Potency [10] | Potency [4] | Potency [5] | Potency [7] | Potency [8] | Potency [9]

O=[N+]([O-])c1ccc2cn[nH]c2c1
inactive: Potency [3] > 46 µM | Potency [5] | Potency [6] | Potency [7] | Potency [8] | Potency [9]

CC(C)C[C@@H](NC(=O)OCC1c2ccccc2-c2ccccc21)C(=O)O
inactive: Potency [2] > 46 µM | Potency [3] > 46 µM | Potency [7] | Potency [8] | Potency [9]

COc1ccc(NC(=O)c2ccc(-c3ccc(-c4noc(C)n4)cc3C)cc2)cc1OCCN(C)C
inactive: Potency [2] > 46 µM | Potency [10] | Potency [5] | Potency [7] | Potency [8] | Potency [9]
